# MPTP block = inhibitors of mitochondrial permeability transition pore | 360,000 tested, 1.4% active | inhibition, % at 10 µM | AID 602449 | isolated mouse mitochondria, Ca2+ swelling absorbance, 30 min;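 active = inhibition of 50% or more, scaled per plate between neutral and stimulator controls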;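 also: 0% = DMSO wells given calcium and 100% = 1 mM EGTA wells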
# CendR NRP1 mod = alters CendR peptide binding to human NRP-1 | inhibition, % at 25 µM | FAM-RPARPAR peptide binding to NRP-1, fluorescence polarization | AID 602438 | O14786 | 360,000 tested, 0.85% active;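 active = inhibition or corrected inhibition above about 18%, plus a signal ratio from 0.5 to 1.5, limit read from the data, passing the limit was not always enough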
# CFTR F508del cor = correctors of CFTR F508del function in bronchial epithelial cells; CFBE cells, YFP halide quenching; stimulated with forskolin plus potentiator P3; % fluorescence drop versus neutral controls; activity (quench increase), % at 7.58 µM; 350,000 tested, 0.36% active;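 active = mean added fluorescence quench of at least 8% versus neutral control, with both replicates also reaching 8%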;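 also: cells transiently co-express mutant CFTR-F508del with the halide-sensitive YFP; corrector assay measuring rescue of mutant channel to the surface after 24 h compound exposure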
# SKN-1 inh = C. elegans SKN-1 inhibition | AID 624304 | 360,000 tested, 0.49% active | inhibition, % at 21.8 µM | C. elegans VP596 Pgst-4::GFP/RFP ratio, acrylamide-induced, 24 h;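 active = interference check ratio from 0.5 to 1.5 plus GFP to RFP signal ratio inhibition reaching or exceeding a fixed threshold, cut at about 30% in these data, passing the limit was not always enough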
# ATG4B inhibitor = ATG4B (human) cysteine protease inhibition; ATG4B cleavage of LC3-PLA2, NBD-HPC fluorescence, 1 h; inhibition, % at 8.33 µM; AID 504462; Q9Y4P1; 340,000 tested, 0.51% active; in the data active = inhibition above about 40%
# Target sequence (Q9Y4P1 whole entry, looked up): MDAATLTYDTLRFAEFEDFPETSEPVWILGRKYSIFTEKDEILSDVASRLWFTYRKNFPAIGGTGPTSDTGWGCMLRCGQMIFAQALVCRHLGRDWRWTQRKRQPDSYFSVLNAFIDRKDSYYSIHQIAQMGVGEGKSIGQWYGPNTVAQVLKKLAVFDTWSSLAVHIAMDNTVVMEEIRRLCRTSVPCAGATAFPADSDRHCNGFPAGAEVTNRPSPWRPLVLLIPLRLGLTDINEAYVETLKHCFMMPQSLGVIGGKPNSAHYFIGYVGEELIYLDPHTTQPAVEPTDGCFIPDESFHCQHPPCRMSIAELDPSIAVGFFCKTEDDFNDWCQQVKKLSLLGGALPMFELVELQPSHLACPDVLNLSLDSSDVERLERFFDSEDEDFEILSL
# ATG4B confirm = confirmation of human ATG4B inhibitors; ATG4B protease fluorescent substrate cleavage assay; shares compounds with ATG4B inhibitor; 320 tested, 92% active; inhibition, % at 8.33 µM; in the data active = inhibition above about 39%
# PLA2 ctr = inhibits human PLA2, flagging false ATG4B inhibitors | shares compounds with ATG4B inhibitor | AID 588402 | purified PLA2, NBD-C6-HPC fluorescence, 45 min | inhibition, % at 8.33 µM | 1,600 tested, 66% active; in the data active = inhibition above about 50%
# Target sequence (P04054 whole entry, looked up): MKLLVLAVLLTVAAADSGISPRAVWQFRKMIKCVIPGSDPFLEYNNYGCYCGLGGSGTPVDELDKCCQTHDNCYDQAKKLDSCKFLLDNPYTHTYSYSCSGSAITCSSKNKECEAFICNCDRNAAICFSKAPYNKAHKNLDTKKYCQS
# Rh123 counter = membrane potential counter-screen of mitochondrial pore inhibitors; shares compounds with MPTP block; inhibition, % at 10 µM; isolated mitochondria, Rhodamine 123 fluorescence; 5,000 tested, 78% active; AID 624504; in the data active = inhibition above about 22%;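 also: 0% = DMSO vehicle and 100% = positive control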
# MPTP swell DR = MPTP inhibition, dose response swelling confirmation; shares compounds with MPTP block; isolated mitochondria swelling, absorbance; IC50, µM; 780 tested, 58% active; in the data active = IC50 below about 20 µM
# MPTP cs DR = counter-screen for mitochondrial permeability transition pore inhibitors, dose response; shares compounds with MPTP block; isolated mitochondria counterscreen, fluorescence read-out; IC50, µM; 780 tested, 49% active; in the data active = IC50 below about 80 µM
# An asterisk follows results filed as active; x = no result given. Compounds with a hit are over-represented: about 2.7% of the library has one in this group of screens.
SMILES,MPTP block,CendR NRP1 mod,CFTR F508del cor,SKN-1 inh,ATG4B inhibitor,Rh123 counter,others
Nc1c(C=C2C=CC(=O)C=C2)c(=O)nc2snc(SCc3ccccc3)n12,66*,-24,0,-3,40*,59*,ATG4B confirm=76*;PLA2 ctr=32
COc1cc(CN2[C@@H]3CNC[C@H]2C3c2ccc(-c3cccc(C)c3)cc2)cc(OC)c1 (stereo not given in full),x,x,0,x,x,x,
Cc1sc2nc(C3CC3)nc(N3CCN(C(=O)c4ccc(F)cc4)CC3)c2c1C,-1,-2,0,13,62*,x,PLA2 ctr=78*
CC(C)(C)CC(C)(C)NC(=O)Nc1cccc([N+](=O)[O-])c1,90*,-2,-1,-7,3,84*,
C[C@@H]1CN([C@H](C)CO)S(=O)(=O)c2ccc(C#CC(C)(C)O)cc2O[C@H]1CN(C)Cc1ccncc1,x,x,0,x,x,x,
O=S(=O)(c1ccc(Br)cc1Cl)N1CCN(CCO)CC1,-2,4,-3,3,9,x,
Cc1c(Cl)cccc1NC(=S)NCc1ccc(F)cc1,9,0,-1,10,58*,x,PLA2 ctr=69*
FC(F)Sc1ccc(NC(=S)NCc2ccccc2)cc1,85*,-2,3,9,44*,92*,PLA2 ctr=60*
CCOC(=O)c1ccc(NC(=O)C(=O)NCCc2ccc(OC)cc2)cc1,-2,-14,1,4,4,x,
CCc1ccc(O)c(CNCCNCc2cc(CC)ccc2O)c1,95*,8,4,-24,-6,4,
Oc1[nH]c2ccccc2c1N=Nc1nc2ccccc2s1,5,-27,x,2,-5,x,
CC(C)n1c(-c2ccc(C(C)(C)C)cc2)n[nH]c1=S,68*,2,x,5,4,67*,
S=C(NCCSCc1ccc(Cl)cc1Cl)Nc1ccccc1,97*,-3,x,1,35,105*,
CCCC#Cc1ccc([C@@H]2[C@H](CO)N3C(=O)CN(S(=O)(=O)c4ccccc4C)C[C@@H]23)cc1,x,x,0,x,x,x,
C[C@H](CO)N1C[C@H](C)[C@H](CN(C)Cc2ccc(C(=O)O)cc2)Oc2c(NC(=O)Nc3ccc4c(c3)OCO4)cccc2C1=O,x,x,-1,x,x,x,
C[C@@H]1CCCCO[C@@H](CN(C)C(=O)Nc2cccc3ccccc23)[C@H](C)CN([C@H](C)CO)C(=O)c2cc(N(C)C)ccc2O1,x,x,3,x,x,x,
O=C(Nc1nc(-c2ccc(Cl)cc2)cs1)NC1CCCCC1,92*,1,x,18,64*,88*,PLA2 ctr=73*
Cc1ccc(S(=O)(=O)N[C@@H]2CC[C@H](CCNC(=O)C3CCC3)O[C@H]2CO)cc1,x,x,0,x,x,x,
O=[N+]([O-])c1cc2oc3c(c2c(C=NCc2ccccc2)c1O)CCCC3,0,-150,x,23,76*,x,ATG4B confirm=48*;PLA2 ctr=24
COc1ccccc1N(C)S(=O)(=O)c1ccc(C(=O)OCC(=O)NCc2ccco2)cc1,51*,13,x,1,2,-1,MPTP swell DR=>100;MPTP cs DR=>80
O=C(Nc1sc2c(c1C(=O)O)CCC2)c1ccco1,2,-4,x,-26,1,x,
COC(=O)Nc1nc(-c2cc(Cl)ccc2Cl)cs1,1,-9,-3,12,7,x,
COc1ccc2oc(C(=O)OCC(=O)N3CCC(C)CC3)c(C)c2c1,0,13,-1,9,-4,x,
Cc1noc(C)c1NC(=O)N[C@@H]1C=C[C@@H](CC(=O)N2CCN(C)CC2)O[C@@H]1CO,x,x,1,x,x,x,
O=C(NCc1ccc(F)cc1)Nc1cccc(Cl)c1,85*,4,-1,0,67*,93*,PLA2 ctr=73*
SMILES,MPTP block,CendR NRP1 mod,CFTR F508del cor,SKN-1 inh,ATG4B inhibitor,Rh123 counter,others
CN1c2ccccc2C(O)=C(C(=S)Nc2ccc(F)c(Cl)c2)S1(=O)=O,89*,7,x,-11,23,72*,
Fc1ccc(CNC(=S)Nc2cccc(C(F)(F)F)c2)cc1,100*,5,x,-10,71*,85*,PLA2 ctr=70*
O=C(c1ccc(-n2c(SCc3cc(F)ccc3F)nc3ccccc3c2=O)cc1)N1CCOCC1,0,-6,0,-6,47*,x,ATG4B confirm=63*;PLA2 ctr=9
S=C(NCCSCc1ccc(Cl)c(Cl)c1)Nc1ccccc1,39,5,x,10,41*,x,ATG4B confirm=64*;PLA2 ctr=45
CCOC(=O)N/N=C/c1cn(CCCOc2ccc(C)cc2)c2ccccc12,4,12,-2,-5,41*,x,PLA2 ctr=29
COC(=O)Cc1ccc(NC(=S)NCCSc2ccc(Cl)cc2)cc1,63*,12,-2,3,-3,77*,
C[C@@H]1CN([C@@H](C)CO)S(=O)(=O)c2ccc(C#CCN(C)C)cc2O[C@@H]1CN(C)S(C)(=O)=O,x,x,2,x,x,x,
N#CC1=C(N)NC(SCc2ccc(Br)cc2)=C(C#N)C12CCCCC2,92*,-2,x,5,6,79*,
O=C(c1ccc(Cl)c(S(=O)(=O)N2CCCCC2)c1)N1CCN(c2ccccc2)CC1,-1,-4,2,8,1,x,
O=C(Nc1ccc(Cl)cc1)Nc1cnccn1,53*,-18,x,12,1,70*,
O=C1CC(N2CCN(c3nc4ccccc4s3)CC2)C(=O)N1c1ccc(F)cc1 (stereo not given),-6,1,x,16,-11,x,
COc1cc(OC)cc(-c2nc3ccccc3c(=O)n2OC(=O)c2ccc(Br)cc2)c1,39,-32,-1,11,55*,x,ATG4B confirm=30;PLA2 ctr=29
Cc1ccc(C(C)NC(=S)NCc2ccc(F)cc2)c(C)c1 (stereo not given),44,1,-1,-10,44*,x,PLA2 ctr=52*
CC(=O)N1CCn2c3c(c4cc(C)ccc42)CCCC31 (stereo not given),0,-1,3,-5,-4,x,
COc1ccc(CN2CC3(CCN(C(=O)Cc4ccccc4)CC3)c3c([nH]c4cc(OC)ccc34)[C@H]2CO)cc1,x,x,-3,x,x,x,
CNC(=O)C[C@H]1CC[C@H]2[C@@H](COC[C@H](O)CN2Cc2ccc(C(F)(F)F)cc2)O1,x,x,0,x,x,x,
Cc1ccccc1-c1ccccc1[C@H]1[C@@H](C#N)N(C(=O)c2ccccc2)[C@H]1CO,x,x,3,x,x,x,
Cc1nc(OCc2ccccc2)c2ccccc2n1,72*,1,x,8,-3,15,MPTP swell DR=12*;MPTP cs DR=27*
